Screening results from PubChem.
WT yeast gro inh = growth inhibition of WT yeast, mitochondrial fusion screen. inhibition, % at 10 µM. mitochondrial fusion phenotypic screen, WT strain. 190,000 compounds, 2.1% hits. AID 1362; in the data active = inhibition above about 58%; tested in S. cerevisiae
PTEN del growth = suppresses growth of cells with PTEN deletion; HCT116 PTEN-null viability, CellTiter-Glo, 60 h; active compounds read low; viability, % at 10 µM; 140,000 compounds, 1.2% hits;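 active = viability at or below a set limit, 4 SD under the median of all tested compounds, cut at about 3.7% in these data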;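 also: PTEN knockout HCT116 line with beta catenin targeted HCT116 as companion control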
hDAT+cocaine = modulates human dopamine transporter uptake under cocaine | LLC-PK1 hDAT cells, [14C]-dopamine uptake with cocaine IC80; actives deviate in either direction | Q01959 | B-score at 10 µM | 110,000 compounds, 1.3% hits;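 active = Z score or B-score, a plate-position-corrected score, falls beyond the plate's 99.7% confidence bounds, in either direction; inactive = both scores lie inside the 99.7% bounds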;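 also: scored against the spread of the other compound wells on the same plate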
Target sequence (Q01959 whole entry, looked up): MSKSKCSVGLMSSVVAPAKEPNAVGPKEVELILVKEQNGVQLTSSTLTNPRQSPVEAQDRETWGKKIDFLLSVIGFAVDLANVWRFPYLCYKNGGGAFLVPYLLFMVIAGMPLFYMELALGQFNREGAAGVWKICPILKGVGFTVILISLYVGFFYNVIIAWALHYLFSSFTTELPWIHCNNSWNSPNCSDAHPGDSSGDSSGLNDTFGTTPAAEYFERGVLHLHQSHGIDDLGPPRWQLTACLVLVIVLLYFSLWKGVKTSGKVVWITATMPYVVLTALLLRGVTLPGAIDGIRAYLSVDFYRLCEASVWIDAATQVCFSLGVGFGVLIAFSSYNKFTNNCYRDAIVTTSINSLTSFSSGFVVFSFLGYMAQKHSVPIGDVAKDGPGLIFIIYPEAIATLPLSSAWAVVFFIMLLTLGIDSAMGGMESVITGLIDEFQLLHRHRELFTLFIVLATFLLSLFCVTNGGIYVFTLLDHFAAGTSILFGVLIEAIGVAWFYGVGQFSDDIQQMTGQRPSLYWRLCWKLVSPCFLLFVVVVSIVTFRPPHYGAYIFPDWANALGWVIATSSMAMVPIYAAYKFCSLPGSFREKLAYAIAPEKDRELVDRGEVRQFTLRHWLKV
HCT116 bCat-KO = beta-catenin-lacking colon tumor cell growth suppression; viability, % at 10 µM; HCT116 beta-catenin knockout viability, CellTiter-Glo, 60 h; active compounds read low; 140,000 compounds, 1.5% hits;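 active = viability at or under a set limit, the compound median less 4 SD, cut at about 6% in these data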;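 also: 0% = Hyamine 1622 control at 20 µM and 100% = untreated cell control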
Starred values were filed as active, the others as inactive; . = not tested or not shown. In the library only some 3.6% were active in any assay of this set; here they are far more common.

SMILES	WT yeast gro inh	PTEN del growth	hDAT+cocaine	HCT116 bCat-KO
O=C1C2C3C=CC(C2C(=O)N1C1CCCCC1)C1C2C(=O)N(C4CCCCC4)C(=O)C2C31 (centres undefined)	2.4	88.7	.	85.1
Cc1ccccc1Nc1nc(N)nc(CN2C(=O)NC3(CCCCC3C)C2=O)n1 (centres undefined)	-11.7	89.8	-7.56*	88.6
CCC(=O)Nc1ccc2c(c1)C(=O)c1ccccc1C2=O	39.0	77.1	1.35	80.8
C=CCn1c(SCC(=O)NC2CCCc3ccccc32)nnc1-c1ccncc1 (centres undefined)	-4.6	90.9	.	88.8
Cc1ccc(-c2nn[nH]n2)cc1	-16.0	105.9	-8.16*	97.2
On1c(-c2ccc(Cl)cc2)nc2ccccc21	78.9*	.	.	.
O=C(Nc1ccc2nc(-c3ccco3)[nH]c2c1)c1ccco1	-11.4	89.2	3.02*	85.2
Cc1cc(C)c2cc(C(c3nnnn3C3CCCC3)N3CCOCC3)c(=O)[nH]c2c1 (centres undefined)	14.3	84.9	-0.408	87.3
CCOC(=O)c1sc(NC(=O)CSc2nnc(C(C)C)n2C)nc1C	-15.9	89.8	1.1	83.0
COCCCNC(=O)c1cccc(C(=O)NCCCOC)c1	65.6*	83.7	-1.55	88.3
CC(C)c1nc(SCc2c(F)cccc2Cl)c2c(=O)n(C)c(=O)n(C)c2n1	8.8	3.7*	3.27*	3.5*
COc1cc(/C=C/C(=O)c2ccc(O)cc2)ccc1OCC#N	-13.2	1.7*	.	2.7*
CC(C)(C)OC(=O)C(C)(C)O/N=C(\C(=O)O)c1csc(N)n1	-1.4	.	.	.
O=C(C1COc2ccccc2O1)N1CCN(c2ccccc2)CC1 (centres undefined)	23.3	94.2	0.671	99.2
NNc1nc2ccc(F)cc2s1	64.7*	89.5	.	86.2
O=S(=O)(Nc1ccc(-n2cccc2)cc1)c1ccc(Cl)cc1Cl	87.9*	95.4	-1.59	92.8
COc1ccc(-c2noc(-c3ccccc3-c3ccccc3)n2)cc1OC	75.1*	80.3	.	74.7
C/C=C(/C(=C/C)c1ccc(O)cc1)c1ccc(O)cc1	63.0*	60.3	0.46	60.1
O=[N+]([O-])c1ccc(/C=N/Nc2nc(N3CCCCCC3)nc(N3CCCCCC3)n2)o1	63.2*	31.9	.	49.3
Cc1c(CN(C)C)c2c(n1Cc1ccccc1)C(=O)c1ccc(Br)cc1-2	82.2*	8.5	0.665	10.3
C/C(=N\Nc1ccccn1)c1ccc(C(C)C)cc1	76.0*	.	.	.
CN1CCN(C(=S)Nc2ccc(S(N)(=O)=O)cc2)CC1	-12.2	.	.	.
COc1ccccc1-n1cnnc1SCC(=O)Nc1cccc(S(=O)(=O)N2CCCCC2)c1	-3.4	69.5	.	62.8
Cc1ccccc1NC1=C/C(=N\S(=O)(=O)c2cccs2)c2ccccc2C1=O	88.9*	1.9*	-0.505	1.5*
CN1N=C(c2ccc(F)c(F)c2)CSC1=NCc1ccccc1	69.5*	.	.	.
SMILES	WT yeast gro inh	PTEN del growth	hDAT+cocaine	HCT116 bCat-KO
O=C(Nc1ccc(OC(F)F)cc1)Nc1cccc(C(F)(F)F)c1	83.4*	3.1*	0.0899	2.3*
COc1ccc(-c2nc(CCNS(=O)(=O)c3ccc4c(c3)OCCO4)cs2)cc1	15.3	59.2	0.785	46.8
O=C(Cn1nc(C(F)(F)F)c2c1CCCC2)Nc1ccc2c(c1)OCO2	-7.4	83.1	-1.63*	79.3
COC(=O)c1ccccc1NC(=O)CSc1ccccc1	-18.1	83.4	-9*	94.3
Cc1ccc(NS(=O)(=O)c2cc(C(=O)N(C)C)ccc2C)cc1C	5.1	.	.	.
COc1ccccc1/C=C/CN1CCCC(CO)(Cc2cccc(Cl)c2)C1 (centres undefined)	65.0*	.	.	.
S=C(NCCc1ccccc1)N1CCc2ccccc2C1	71.3*	.	.	.
O=S(=O)(Cc1ccccc1)N1CCCc2ccccc21	-4.2	.	.	.
CCOC(=O)N1CCN=C1SCc1ccc(C(F)(F)F)cc1	-0.3	.	.	.
CCC(Sc1nc2n[nH]c(C)c2c(=N)n1-c1ccc(C)c(Cl)c1)C(=O)N1CCOCC1 (centres undefined)	-9.8	72.0	0.741	74.9
Clc1ccccc1/C=N/NC1=Nc2cccc3cccc1c23	11.1	43.3	.	42.3
O=C1C2C3C=CC(C3)C2C(=O)N1/N=C/c1ccc(-c2ccccc2[N+](=O)[O-])o1 (centres undefined)	-3.1	99.1	.	91.2
COC(=O)CCC(=O)Nc1ccc(Br)cc1	5.9	97.0	-0.506	106.5
O=C(CSc1nc2scc(-c3ccco3)c2c(=O)n1-c1ccccc1)NCC1CCCO1 (centres undefined)	2.8	96.7	-0.0833	98.0
O=C(OCCN1C(=O)c2cccc3c(N4CCOCC4)ccc(c23)C1=O)c1ccc(Cl)cc1Cl	2.1	9.4	.	10.2
C=CCSC(=C(C#N)C#N)c1cc2c([nH]1)CCCC2	34.9	1.9*	-0.0509	2.6*
Cc1cc(NCCCN2CCOCC2)n2ncc(-c3ccc(Cl)cc3)c2n1	29.5	65.6	-0.257	63.9
CCC(C(=O)Nc1cccc(C(=O)O)c1)c1ccccc1 (centres undefined)	-16.2	.	.	.
CCOC(=O)c1c(-c2ccc(OC)cc2)csc1/N=C/C1=C(O)CCCC1=O	60.4*	102.3	.	92.5
CC(C)CCN1CCN(CCCn2cccn2)CC1CCO (centres undefined)	8.5	.	.	.
COc1cc(NC(=O)c2ccnnc2)cc(C(=O)Nc2cccc(C(F)(F)F)c2)c1	.	.	3.33*	.
O=C(CSc1nnc(-c2c[nH]c3ccccc23)o1)N(Cc1ccccc1)c1ccc(F)cc1	59.5*	13.6	2.49	19.7
O=C(NC(=S)N1CCN(c2ccc([N+](=O)[O-])cc2)CC1)c1ccc(F)cc1	-2.2	93.9	.	94.4
O=C(NCCc1ccc(Cl)cc1)C1CCN(c2ncccn2)CC1	-3.0	.	.	.
S=C(Nc1cccc2ccccc12)NC1CCCCC1	74.7*	.	.	.
SMILES	WT yeast gro inh	PTEN del growth	hDAT+cocaine	HCT116 bCat-KO
Clc1ccc(SCc2cn3ccccc3n2)cc1	51.9	.	.	.
COc1ccc(NC(=S)NNC(=O)COc2ccc(Cl)cc2Cl)cc1	69.5*	101.0	.	93.6
CCN(CC)C(=O)c1cc2c(=O)c3cc(F)ccc3oc2nc1C	-2.4	.	.	.
O=[N+]([O-])c1ccc(N=Nc2ccc(O)cc2O)cc1	15.6	2.4*	-1.63	1.9*
CCOC(=O)c1c(NC(=O)c2ccc(-n3cnnn3)cc2)sc2c1CCCC2	-12.3	4.6	.	3.4*
Cc1cccc(NC(=O)CCNS(=O)(=O)c2cccc3nsnc23)c1	2.7	99.3	1.81*	91.0
CC1=CC(C)(C)N(C(=O)c2ccccc2)c2ccc(C)cc21	-0.9	87.9	-0.415	81.3
